Measured values from the supplement of paper PMC3656093.
± gives the standard deviation of the averaged measurements. In all, about 1,900 compounds were measured (“CD40L-induced NF-kB luciferase activity, plate-corrected, relative to DMSO (0) and IKK inhibitor VII (-100) controls”: median about 0.032, lowest 2% from about -26 on). The entries come from a sample that favours the lowest values as a whole.

test system: BL2-NFkB-Luc; experiment: CD40L-induced NF-kB luciferase activity, plate-corrected, relative to DMSO (0) and IKK inhibitor VII (-100) controls (% normalized activity); higher = more NF-kB reporter activity (less inhibition); conditions: 9.4 µM; stimulus: tCD40L 64 ng/ml; 4.5 h
Procedure: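 BL2 B cells with a stable NF-kB response-element luciferase reporter (BL2-NFkB-Luc), 384-well. Cells were pre-incubated with compound at 9.4 uM for 1 h at 37 C, then stimulated with 64 ng/ml trimerized CD40L for 4.5 h; luciferase was read with Steady-Glo. Signal was normalised per plate in Genedata (median DMSO neutral control = 0, median IKK inhibitor VII at 50 uM = -100) with Assay Median plate-pattern correction; duplicate plates.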

SMILES	CD40L-induced NF-kB luciferase activity
COc1ccc2[nH]c(=O)c3c(c2c1)OC(C)(C)C=C3	-32.8 ± 0.38
Cc1cnc(N)c2c(=O)oc3ccccc3c12	41.69 ± 0.28
O=C(O)CCSc1nc2ccccc2s1	-42.3 ± 0.52
O=C(COc1ccc(F)cc1)OCCN1CCOCC1	0.903 ± 1.5
Cc1ccc(C=NNc2nc(C(C)(C)C)cs2)o1	37 ± 13
C=CCOC(=O)C1=C(C)NC(=O)NC1/C=C/c1ccccc1OC (centres undefined)	-0.888 ± 0.046
C[C@]12CCC(=O)C=C1CC[C@@H]1[C@@H]2[C@@H](O)C[C@@]2(C)[C@H]1CC[C@]2(O)C(=O)CO	-24.3 ± 5.5
CC1(C)O[C@@H]2C[C@H]3[C@@H]4CCC5=CC(=O)C=C[C@]5(C)[C@@]4(F)[C@@H](O)C[C@]3(C)[C@]2(C(=O)CO)O1	-31.3 ± 5.1
CC(=O)OCC(=O)[C@@]12OC3(CCCC3)O[C@@H]1C[C@H]1[C@@H]3CCC4=CC(=O)C=C[C@]4(C)[C@@]3(F)[C@@H](O)C[C@@]12C	-20.2 ± 1.1
C/C=C/Cn1c(SC)nc2c1c(=O)[nH]c(=O)n2C	-0.907 ± 1.9
COc1ccc(CN2CCC(=O)NC2=O)cc1	4.64 ± 6
Cc1c(OCC(=O)NC(Cc2c[nH]c3ccc(O)cc23)C(=O)O)ccc2c3c(c(=O)oc12)CCC3 (centres undefined)	2.12 ± 6.2
Cc1ccc(C(CC(=O)NCc2ccco2)c2ccc(OC(C)C)cc2)cc1 (centres undefined)	-5.4 ± 2.5
COc1ccc(C(=O)Nc2cccc3cccnc23)cc1OC	19.3 ± 10
COc1ccc(S(N)(=O)=O)cc1C(N)=O	-2.45 ± 4.3
OC(COCc1ccccc1)CN1CCN(Cc2ccc3c(c2)OCO3)CC1 (centres undefined)	-0.97 ± 0.41
COc1ccc(CCCC(=O)O)c(C)c1	1.85 ± 1.2
COc1ccc(-c2cc(=Nc3ccc(C)cc3)c3ccccc3o2)cc1	2.07 ± 3
CC(=O)[C@@]1(O)CC[C@H]2[C@@H]3C[C@H](C)C4=CC(=O)C=C[C@]4(C)[C@@]3(F)[C@@H](O)C[C@@]21C	-27 ± 2.1
c1ccc2c(c1)CCOC2CNCCCN1CCCCC1 (centres undefined)	-0.411 ± 1.1
CC(C)[C@H]1CN(C)CCN1Cc1cn(C)nc1-c1cccc(Cl)c1	2.03 ± 0.42
Cc1oc(C=NNC(=O)CC2(C)OCCO2)cc1Br	-0.742 ± 2.4
CCCCC[C@H](O)/C=C/[C@@H]1[C@@H](C/C=C\CCCC(=O)OC)[C@@H](O)C[C@H]1O	-2.47 ± 3.2
COc1ccc(C2N3CC4(C)CN2CC(C)(C3)C4)cc1OC (centres undefined)	-1.8 ± 1.9
Cc1cccc(N2CCN(C(=S)c3ccccc3)CC2)c1	6.51 ± 2.4
Nc1nnc(CSCc2ccc(Cl)cc2Cl)s1	11.4 ± 2.5
Cc1cc(C=NO)c(C)n1-c1ccc(Br)cc1	-0.84 ± 0.39
O=C(NCCC(c1ccccc1)c1ccco1)c1cccs1 (centres undefined)	24.9 ± 2.2
C[C@]12C[C@H](O)[C@H]3[C@@H](CCC4=CC(=O)CC[C@@]43C)[C@@H]1CC[C@@H]2C(=O)CO	-19.6 ± 8.2
